mIDH1 inhibitor: qHTS for Inhibitors of mutant isocitrate dehydrogenase 1 (IDH1): qHTS | IDH1-R132H enzyme, NADPH consumption, diaphorase/resazurin fluorescence | Potency, µM (doses to about 76.6 µM), without a hit: at the highest dose activity change, negative = inhibition, most hits filed as inhibitors | 390,000 compounds, 0.093% hits | AID 602179, 2012; note: potency is the fitted concentration of half-maximal effect; % is set by controls: 0 for no effect and ±100 for the full control effect; nearly all actives have a fitted effect of over 65% in size
Target sequence (O75874 whole entry R132H, stated change not applied): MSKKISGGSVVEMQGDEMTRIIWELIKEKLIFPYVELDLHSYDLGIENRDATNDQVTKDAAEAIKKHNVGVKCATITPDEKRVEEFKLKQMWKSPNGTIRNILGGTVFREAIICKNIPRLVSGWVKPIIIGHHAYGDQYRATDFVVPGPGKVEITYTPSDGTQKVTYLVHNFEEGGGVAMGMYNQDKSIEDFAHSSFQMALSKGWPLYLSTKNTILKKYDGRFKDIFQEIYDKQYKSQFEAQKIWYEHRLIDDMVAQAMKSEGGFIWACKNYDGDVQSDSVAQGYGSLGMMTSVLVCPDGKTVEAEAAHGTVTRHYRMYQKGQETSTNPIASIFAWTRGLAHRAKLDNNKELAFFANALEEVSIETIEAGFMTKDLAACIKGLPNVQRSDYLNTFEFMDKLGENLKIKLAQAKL
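IDH1-R132H (0.5 ug/mL dispensed) in pH 7.5 Tris buffer was preincubated 30 min with compound, then given a substrate mix of 0.016 mM NADPH and 2 mM alpha-KG for 80 min at room temperature; remaining NADPH was read by diaphorase/resazurin fluorescence.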
LDHA block: qHTS assay for inhibitors of human lactate dehydrogenase. L-lactate dehydrogenase A chain (Homo sapiens), P00338. purified LDHA, NADH/diaphorase-resazurin fluorescence; hits give low values. activity change, % (values are at about 110 or 230 µM). 480,000 compounds, 0.15% hits. AID 1347041, 2019; in the data active = activity change below about -30%; inconclusive = mostly about -25% to -30%;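 note: plate controls were DMSO wells for no effect and wells without enzyme for full effect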
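Human LDH5 (2 nM) was incubated with 0.06 mM NADH and 0.2 mM pyruvate for 5 min at room temperature in Tris pH 7.4. Remaining NADH was coupled through diaphorase/resazurin, and resorufin fluorescence was read at 0 and 20 min.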
ATXN2 expr inh: Primary qHTS for Inhibitors of ATXN expression | HEK-293 ATXN2-luciferase reporter, luminescence, 24 h | Potency, µM (top dose mostly 57 µM), for the others: top-dose activity change, negative = inhibition, actives largely listed as inhibitors | 360,000 compounds, 0.72% hits; note: potency is the fitted concentration of half-maximal effect; % is set by controls: 0 for no effect and ±100 for the full control effect; nearly all actives have a fitted effect of over 55% in size
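ATXN2-luciferase reporter cells (luciferase flanked by upstream and downstream ATXN2 gene portions) were treated 24 h at 37 °C with compounds at up to 57 uM. SteadyGlo luminescence gave expression; GF-AFC fluorescence gave viability.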
TGFb SMAD3 inh: qHTS for Inhibitors of TGF-b. HepG2 CAGA-GFP TGF-b/SMAD3 reporter, GFP fluorescence, 18 h; TGF-beta stimulated, 500 pg/mL final. 410,000 compounds, 1.2% hits. Potency, µM (titrated, usually from 46.1 µM), for the others: top-dose activity, negative = inhibition, hits mostly inhibitors; note: potency is the fitted concentration of half-maximal effect; % is set by controls: 0 for no effect and ±100 for the full control effect; nearly all actives have a fitted effect of over 65% in size
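Read-out: total well GFP (ex488/em500-530) summed from mean per-cell fluorescence. Cells: HEPG2 CAGA-GFP, 1% FBS DMEM, 18 h at 37 degrees C with 500 pg/mL final TGF-beta. Unstimulated wells served as the full-inhibition control; stimulated DMSO wells = 0%.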
S2 tox: Viability Counterscreen for Primary qHTS for Inhibitors of ATXN expression; S2 cells (HEK-293 line with an ATXN2-luciferase reporter) viability, CellTiter-Fluor protease fluorescence, 24 h; Potency, µM (series often up to 56.7 µM), actives largely listed as cytotoxic; 400,000 compounds, 0.49% hits; note: potency is the fitted concentration of half-maximal effect; nearly all actives have a fitted effect of over 40% in size
HepG2 tox: qHTS for Inhibitors of TGF-b: Cytotox Counterscreen | 410,000 compounds, 0.76% hits | HepG2 CAGA-GFP viability, ATP luminescence, 18 h | Potency, µM (series often up to 46.1 µM), for the others: top-dose activity change, negative = cytotoxicity, hits mostly cytotoxic | AID 588856, 2011; note: potency is the fitted concentration of half-maximal effect
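CellTiter-Glo luminescence gave cytotoxicity after 18 hours at 37 degrees C. The cells were HepG2 CAGA-GFP in 1% FBS DMEM, stimulated with 500 pg/mL TGF-beta after compound addition. %Activity was normalised to no-cell wells (complete cell-killing) and DMSO (no toxicity), and curves were fitted and classified.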
* = called active by the depositor; i = inactive; ? = inconclusive; nt = no result given; ! = not confirmed by another sample. Compounds with a hit are over-represented: about 2.2% of the library has one in this group of screens. Unless noted, calls come from the whole dose curve; as a rule, active = well fitted curve in the direction sought with a large enough effect; inconclusive = small, poorly fitted or top-dose-only effect, or another doubt; inactive = no such curve, though single readings can be large; an effect the other way counts as inactive or inconclusive.

SMILES	mIDH1 inhibitor	LDHA block	ATXN2 expr inh	TGFb SMAD3 inh	S2 tox	HepG2 tox
COc1ccc(CC(=O)Nc2nc(-c3ccc(OC)c(OC)c3)cs2)cc1OC	-1.4%	-7.9	22.4µM*	-14.2%	?	-20.1%
CC(=O)N=c1nc(-c2ccccc2)n(-c2ccccc2)s1	nt	-32.0*	nt	-0.2%	nt	-22.0%
COc1ccc(CNC(=O)c2cnn(-c3ccc(OC)cc3)c2C2CCN(C(=O)OC(C)(C)C)CC2)cc1	12.1%	7.7	nt	11.2µM*	nt	-6.9%
COC(=O)C1=C(C)NC(C)=C(C(=O)OCCN2CCN(C(c3ccccc3)c3ccccc3)CC2)C1c1cccc([N+](=O)[O-])c1 (centres undefined)	nt	nt	14.1µM*	nt	?	nt
CCOC(=O)C1CCCN(S(=O)(=O)c2c(C)c(C)cc(C)c2C)C1 (centres undefined)	6.7%	-4.0	-3.5%	-9.2%	i	9.1%
O=[N+]([O-])c1ccc(Sc2ccncn2)c([N+](=O)[O-])c1	-5.2%	1.1	nt	11.2µM*	nt	10µM*
Cc1nc2c(-c3ccc(F)cc3)c(C)nn2c(C)c1CCC(=O)NC(C)CCc1ccco1 (centres undefined)	?	-5.0	?	?	?	-8.6%
c1ccc(-c2cc(NCCN3CCCCC3)c3ccccc3n2)cc1	-4.2%	-6.1	28.2µM*	?	nt	-35.0%
CN(C)C(CNC(=O)c1cc(S(=O)(=O)N(C)c2ccc(F)cc2)ccc1Cl)c1ccco1 (centres undefined)	9.0%	-1.7	-4.9%	-24.2%	i	-5.1%
CN(C)CCN(C(=O)c1ccc2ccccc2c1)c1nc2cc3c(cc2s1)OCCO3	5.1%	3.3	14.7%	-22.1%	i	-25.4%
CC(=O)O[C@@H]1[C@@H](O)[C@@H](O)[C@H](Oc2c(-c3ccc(O)cc3)oc3c(CC=C(C)C)c(O)cc(O)c3c2=O)O[C@H]1C	?	1.4	?	?	?	-71.9%
CN(C)CCCn1c2c3ccccc3ccc2c2oc(=O)c3ccccc3c21	5.8%	16.1	?	8.91µM*	?	10µM*!
Clc1ccc2nc(N3CCNCC3)nc(-c3ccccc3)c2c1	5.0%	2.6	?	?	i	12.6µM*
O=C(NNC(=S)NCc1ccccc1)c1ccccc1OC(F)F	1.4%	2.5	-4.5%	3.4%	i	-1.1%
Cc1cccc(Oc2nc(-c3ccncc3)nc3ccccc23)c1	-22.7%	15.6	-18.5%	?	i	i
O=C(Cn1nc(C(F)(F)F)c2c1CCCC2)Nc1cccc(Cl)c1	9.8%	-2.2	?	11.2µM*	?	-71.5%
CCOC(=O)C1=C(c2ccccc2)N=c2s/c(=C\c3cccc(O)c3)c(=O)n2C1c1cccs1 (centres undefined)	0.0%	-4.1	?	?	?	14.1µM*
Cc1ccc(S(=O)(=O)c2nnn3c2nc(NC(C)C)c2sccc23)cc1	36.8%	2.6	nt	10µM*	nt	15.8µM*
O=C(CCS(=O)(=O)c1ccccc1)Nc1ncc([N+](=O)[O-])s1	-1.1%	-4.7	-5.0%	15.8µM*	i	-58.3%
COc1ccc2nc(N3C(=O)/C(=C/c4ccc(Cl)cc4)NC3=S)sc2c1	-0.5%	1.1	-4.6%	6.7%	i	-3.3%
NC(=O)c1sc(=S)n(-c2ccc(Br)cc2)c1N	-9.6%	-10.3	-13.7%	11.2µM*	i	-24.9%
Cc1ccc(Nc2nnc(-c3ccc(C)c(S(N)(=O)=O)c3)c3ccccc23)cc1	6.9%	-10.6	-25.8%	10µM*	i	7.8%
COCCN(Cc1nnc(-c2cccs2)o1)C(=O)c1cccc(S(=O)(=O)N2CCOCC2)c1	0.4%	1.4	11.9%	7.4%	i	8.2%
O=[N+]([O-])c1cc(Cl)c(O)c2ncccc12	13.1%	19.7	20µM*	?	?	-4.6%
Cc1c(Cl)ccc2sc(N3CCN(C(=O)C(C)C)CC3)nc12	2.5%	2.1	?	?	?	-32.8%
SMILES	mIDH1 inhibitor	LDHA block	ATXN2 expr inh	TGFb SMAD3 inh	S2 tox	HepG2 tox
COC(=O)N1CCN(c2ccc(OC)cc2)CC1	0.0%	4.4	0.1%	4.0%	i	1.3%
CCN(CC)CCn1nc2c3c(cccc3c1=O)-c1ccccc1-2	7.6%	-2.5	10µM*	?	?	-9.1%
CCC(=O)NC(c1ccco1)c1cc(Br)c2cccnc2c1O (centres undefined)	nt	-3.7	5.01µM*	3.98µM*	?	-17.6%
COc1cc(OC)c2c(C)cc(=O)oc2c1C(CCN1CCCC(C)C1)c1ccc(N(C)C)cc1 (centres undefined)	nt	nt	nt	0.4%	nt	-16.8%
COc1ccc(CC(N)c2csc(NC(=O)c3cc(C(C)(C)C)nn3Cc3ccccc3)n2)cc1 (centres undefined)	nt	-3.0	?	?	i	11.2µM*
Cc1ccc(Cl)cc1N1CCN(S(=O)(=O)c2ccc3[nH]c4c(c3c2)CCCCC4)CC1	6.3%	-7.4	-1.3%	-28.4%	i	-29.3%
Cc1cccc(C)c1N1C(=O)CC(N2CCN(S(=O)(=O)c3ccccc3F)CC2)C1=O (centres undefined)	-0.1%	-0.2	nt	10.1%	i	-22.7%
CCOc1ccc(-n2cc(-c3ccccc3)c3c(NC4CCCCC4)ncnc32)cc1	4.5%	-6.6	nt	9.9%	nt	-15.9%
CC(Oc1ccccc1F)C(=O)NNC(=O)CC(C)c1ccccc1 (centres undefined)	4.8%	-3.3	6.8%	-16.4%	i	0.891µM*
COC(=O)COc1ccc(S(=O)(=O)N2CCCCCC2)cc1	5.4%	-9.5	-2.7%	-6.0%	i	1.9%
O=C(/C=C/c1ccccc1)NC(NC(=S)Nc1cccc(Cl)c1)C(Cl)(Cl)Cl (centres undefined)	-3.9%	-4.7	?	15.8µM*	?	10µM*
Cc1ccc(C(=O)Nc2cccc(C(=O)O)c2)cc1	3.1%	2.4	2.51µM*	4.6%	i	-24.5%
Nc1c(C(=O)Nc2ccc(S(=O)(=O)N3CCCC3)cc2)sc2nc3ccc(OC(F)(F)F)cc3cc12	5.2%	-7.1	?	-12.2%	nt	1.78µM*
O=C(/C=C\c1ccco1)Oc1cccc2cccnc12	10.4%	10.7	nt	3.16µM*	i	-74.0%
CC(=NNC(=O)c1ccncc1)c1ccccc1O	-2.1%	10.3	?	0.0%	i	-12.8%
COC(=O)C1=C(C)NC(=O)CC1C(=O)Nc1ccc(Cl)cc1 (centres undefined)	nt	-65.0*	nt	nt	nt	nt
